Test results taken from PubChem BioAssay AID651997 (Sanford-Burnham Center for Chemical Genomics, 2013).
In all, about 2,400 compounds went through this assay and about 700 (29%) were called active.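 The calls were made as follows: active = inhibition of at least 50%; inactive = the rest.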 Not all results are given here.

biological target: G-protein coupled receptor 183 (Homo sapiens) (UniProt P32249); experiment: EBI2 antagonist hit retest, beta-arrestin, confirmation, cell-based, single concentration, luminescence, 7a,25-OHC stimulation (AID 651997); settings: 7a,25-OHC antagonism, at 5 µM, stronger effect = higher value
Sequence (P32249 whole entry, looked up): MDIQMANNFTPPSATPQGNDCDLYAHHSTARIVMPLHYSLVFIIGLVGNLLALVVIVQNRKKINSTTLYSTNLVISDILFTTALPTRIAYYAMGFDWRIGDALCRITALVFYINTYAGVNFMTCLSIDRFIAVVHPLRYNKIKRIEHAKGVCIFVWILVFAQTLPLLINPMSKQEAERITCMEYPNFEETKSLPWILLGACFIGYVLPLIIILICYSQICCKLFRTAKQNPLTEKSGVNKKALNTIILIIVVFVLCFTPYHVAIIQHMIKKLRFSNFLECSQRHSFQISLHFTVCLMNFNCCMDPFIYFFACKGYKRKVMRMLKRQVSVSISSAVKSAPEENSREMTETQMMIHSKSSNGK

inhibition, inactive:
CC(=O)/C(=N\Nc1ccc(Cl)cc1Cl)Sc1cccc2cccnc12 43.2%
CCCCN=C1C([N+](=O)[O-])=CC=C2C1=NC1(CCCCC1)N2O 38.6%
COc1ccc(-n2c(Cc3cccn3C)nnc2SCC(=O)Nc2cc(C)cc(C)c2)cc1 7.81%
O=C(C(c1ccccc1)c1ccccc1)N1CCN(CC(O)COc2ccccc2)CC1 (configuration not stated) 15.3%
COc1ccc(CNC(=O)CN(c2ccc(OC)c(Cl)c2)S(=O)(=O)c2ccc(C)cc2)cc1 6.43%
COc1ccc(OCC(=O)N2CCN(C(=O)COc3ccccc3)CC2)cc1 24.9%
CCCCC(=O)N(C)c1c(CC)nc2c(OCc3ccc(Cl)cc3Cl)cccn12 35.5%
Cc1ccc(S(=O)(=O)N2CCN(C(=O)CSc3cc(C)ccc3C)CC2)c(C)c1 33.4%
COc1cc(/C=C(\C#N)C(=O)Nc2ccc3ccccc3c2)c([N+](=O)[O-])cc1OC 48.2%
CCN1CCN(C(=O)CSc2ccc(C)cc2)CC1 27.6%
CC(=O)c1nn(-c2ccc(C)cc2)cc1C(=O)c1cccc(Br)c1 45.6%
COc1ccccc1N1CCN(C(=O)c2cc(-c3ccc(Br)cc3)on2)CC1 20.4%
Cc1cs/c(=N\N=C\c2ccc(O)cc2)n1Cc1ccco1 34.7%
O=C(c1cc2cc(F)ccc2[nH]1)N1CCN(c2ccc(F)cc2)CC1 43.5%
CCOc1ccc(CCN2C(=S)N([C@@H](CC(C)C)CN3CCC[C@@H]3CN3C(=S)NC[C@@H]3Cc3ccc(O)cc3)C[C@@H]2Cc2ccc(O)cc2)cc1 26.9%
COc1ccc(Nc2cc(Sc3ccc(OC)cc3)ncn2)cc1 25.1%
COc1ccc(N(CC(=O)Nc2cc(OC)ccc2OC)S(=O)(=O)c2c(C)noc2C)cc1 21.2%
Cc1ccc(N2CC(C(=O)Nc3ccc(S(=O)(=O)N4CCCC4)cc3)CC2=O)cc1C (configuration not stated) 34.7%
Cc1ccc(-c2nn(-c3ccccc3)cc2/C=C/C(=O)Nc2cccc(S(N)(=O)=O)c2)cc1 25.3%
COc1ccc(C(=O)/C=C/c2ccc(OC3CSC3)cc2)cc1 25.8%
O=C(NCCNc1ccc([N+](=O)[O-])cc1)c1cccc2c(Br)cccc12 38%
O=C(NNC(=O)c1ccc2ccccc2c1)c1ccc(Cl)cc1 26.7%
COc1ccc(-c2cc(C3CCN(c4ncccc4[N+](=O)[O-])CC3)[nH]n2)cc1 32.3%
CCC(c1nnc(SCC(=O)NNC(=O)c2ccccc2)n1Cc1ccccc1)N(C)C (configuration not stated) 35.9%
CCOc1ccc(CN(Cc2ccco2)S(=O)(=O)c2ccc(-n3cnnn3)c(OC)c2)cc1 24.7%
Cc1ccc2oc(=O)c3cnn(CC(=O)N4CCCCCC4)c3c2c1 31%
O=C(CSc1ccccc1)Nc1cc(Cl)ccc1Oc1ccccc1 45%
Fc1ccc(N2CCN(Cc3cnc(Oc4ccc(Br)cc4)s3)CC2)cc1 40.8%
O=C(Nc1ncc2c(n1)CC(c1ccco1)CC2=O)c1ccc(Cl)cc1 (configuration not stated) 10.5%
O=C(NCc1ccc(Cl)cc1)c1cc(=O)nc2sc(-c3ccccc3)nn12 36%
O=C(/C=C/c1cccc(C(F)(F)F)c1)N1CCN(c2ccccn2)CC1 28.2%
COc1cccc(-c2cc(C(=O)N3CCN(c4ccccc4OC)CC3)no2)c1 42.9%
CCOC(=O)N1CCN(C(=O)COc2ccc(Cl)cc2C)CC1 30.2%
COc1ccc(-c2cc(NC=O)c3ncc(-c4cccc(C(=O)N(C)C)c4)n3c2)c(OC)c1 23.2%
COc1ccc(C(c2nnnn2C2CCCC2)N2CCN(C/C=C/c3ccccc3)CC2)cc1 (configuration not stated) 39.9%
O=c1[nH]c(CN2CCN(S(=O)(=O)c3ccc4c(c3)OCCO4)CC2)nc2sc3c(c12)CCCC3 27.9%
Cc1ccc(OCC(=O)N2CCN(C(=O)c3cccnc3)CC2)cc1 17.6%
Cc1nc2ccc(C(=O)N3CCN(c4ccccc4)CC3)cc2s1 40.5%
FC(F)(F)Oc1ccccc1C(c1nnnn1C1CCCCC1)N1CCN(C/C=C/c2ccccc2)CC1 (configuration not stated) 23%

inhibition, active:
O=C(/C=C/c1ccc(Cl)cc1)N1CCN(c2ccccc2[N+](=O)[O-])CC1 88.6%
CN(Cc1ccc(F)cc1)C(=O)COc1ccc2ccccc2c1 84%
CCOC(=O)N1CCN(C(=O)COc2ccc(Br)cc2)CC1 75.6%
COc1ccc(-c2nc(N)ncc2-c2ccc(Cl)cc2)c(O)c1 58.9%
N#CC(=C1CCCC1)c1nc(-c2ccc(Cl)cc2)cs1 54.8%
Cc1cc(C)c2c(=O)n3c(nc2c1)C(CC(C)C)NC(=O)c1cc2ccccc2cc1-3 (configuration not stated) 61.4%
COc1ccc([C@H]2CC(=O)C=C(c3ccc(C)cc3)C2)cc1 56.3%
CCC1Nc2ncnc(N3CCN(c4ccccc4)CC3)c2N(Cc2ccc(Cl)cc2)C1=O (configuration not stated) 86.9%
Cc1cccc(N2CCN(C(=O)c3cc4c(=O)[nH]c5ccccc5c4n3C)CC2)c1C 75.1%
Fc1ccccc1/C=N/Nc1cc(N2CCCCC2)ncn1 55%
Cc1ccc2oc(=O)c3cnn(CC(=O)N(Cc4ccco4)C4CCCCC4)c3c2c1 76.3%
CC(C)Cc1ccc(-c2cc3nc(NCc4cccc(Cl)c4)ccn3n2)cc1 51.8%
COc1ccc(/C=N/N=C/c2c[nH]c(=O)c(C#N)c2Nc2ccccc2)cc1 79.2%
COc1ccc(-c2cn(-c3ccc(OC)cc3)c(=S)[nH]2)cc1 68%
N#Cc1ccc(C2=CC(=O)C[C@H](c3ccc(Cl)cc3)C2)cc1 53.7%
COc1ccccc1N1CCN(C(=O)c2cc(=O)c3cc(C)ccc3o2)CC1 76%
CCN(CC(=O)NCc1cccs1)C(=O)/C=C/c1ccc(C)cc1 85.2%
O=C(COc1ccc(Cl)cc1)N1CCN(c2cccc(C(F)(F)F)c2)CC1 68%
